Reference: ChEMBL document CHEMBL2218924, “A broad activity screen in support of a chemogenomic map for kinase signalling research and drug discovery” (Biochem J, 2013)

Columns and labels:
[1] = biological target: T1, Activin receptor type-1B (Homo sapiens) (UniProt P36896); conditions: at 1 µM
T1 sequence (whole entry): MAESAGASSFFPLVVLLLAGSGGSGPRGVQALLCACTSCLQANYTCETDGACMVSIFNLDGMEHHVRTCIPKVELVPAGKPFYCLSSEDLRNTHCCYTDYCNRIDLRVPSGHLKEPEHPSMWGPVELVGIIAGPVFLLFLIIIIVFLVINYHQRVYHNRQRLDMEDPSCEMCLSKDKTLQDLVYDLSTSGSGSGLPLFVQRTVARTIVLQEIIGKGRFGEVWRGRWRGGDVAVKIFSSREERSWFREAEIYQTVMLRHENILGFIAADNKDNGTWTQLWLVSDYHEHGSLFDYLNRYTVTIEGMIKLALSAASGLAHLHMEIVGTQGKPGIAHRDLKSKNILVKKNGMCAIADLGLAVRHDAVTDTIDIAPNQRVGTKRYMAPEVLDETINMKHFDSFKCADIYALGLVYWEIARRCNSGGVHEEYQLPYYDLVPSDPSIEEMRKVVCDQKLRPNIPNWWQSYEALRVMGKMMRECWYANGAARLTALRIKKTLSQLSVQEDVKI

[2] = biological target: T2, AMP-activated protein kinase (AMPK) alpha-1/beta-1/gamma-1 (Homo sapiens) (UniProt P54619+Q9Y478+Q13131); conditions: at 1 µM
[3] = biological target: T2, AMP-activated protein kinase (AMPK) alpha-1/beta-1/gamma-1 (Homo sapiens); conditions: at 10 µM
[4] = biological target: T3, AMP-activated protein kinase, AMPK (Homo sapiens) (UniProt P54646+O43741+P54619+Q9UGJ0+Q9Y478+Q13131+Q9UGI9); conditions: at 1 µM
[5] = biological target: T3, AMP-activated protein kinase, AMPK (Homo sapiens); conditions: at 10 µM
[6] = biological target: T4, NUAK family SNF1-like kinase 1 (Homo sapiens) (UniProt O60285); conditions: at 10 µM
T4 sequence (whole entry): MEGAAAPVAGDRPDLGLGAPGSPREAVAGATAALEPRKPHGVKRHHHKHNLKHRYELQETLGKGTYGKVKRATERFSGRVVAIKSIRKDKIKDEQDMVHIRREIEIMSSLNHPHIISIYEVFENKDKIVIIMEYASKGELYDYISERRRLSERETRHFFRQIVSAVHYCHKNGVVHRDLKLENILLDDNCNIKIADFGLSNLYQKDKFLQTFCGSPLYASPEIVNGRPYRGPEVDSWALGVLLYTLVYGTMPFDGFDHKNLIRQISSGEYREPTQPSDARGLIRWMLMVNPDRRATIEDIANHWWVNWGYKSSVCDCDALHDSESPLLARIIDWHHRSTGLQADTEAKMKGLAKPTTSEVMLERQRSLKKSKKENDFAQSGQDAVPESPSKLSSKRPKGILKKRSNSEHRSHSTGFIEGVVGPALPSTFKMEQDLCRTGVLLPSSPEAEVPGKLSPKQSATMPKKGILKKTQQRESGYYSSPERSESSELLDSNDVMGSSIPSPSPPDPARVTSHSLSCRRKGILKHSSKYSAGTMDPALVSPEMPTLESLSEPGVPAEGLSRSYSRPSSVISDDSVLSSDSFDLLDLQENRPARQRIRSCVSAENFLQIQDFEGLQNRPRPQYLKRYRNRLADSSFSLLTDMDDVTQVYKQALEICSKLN

[7] = biological target: T5, Mitogen-activated protein kinase kinase kinase 5 (Homo sapiens) (UniProt Q99683); conditions: at 1 µM
T5 sequence (whole entry): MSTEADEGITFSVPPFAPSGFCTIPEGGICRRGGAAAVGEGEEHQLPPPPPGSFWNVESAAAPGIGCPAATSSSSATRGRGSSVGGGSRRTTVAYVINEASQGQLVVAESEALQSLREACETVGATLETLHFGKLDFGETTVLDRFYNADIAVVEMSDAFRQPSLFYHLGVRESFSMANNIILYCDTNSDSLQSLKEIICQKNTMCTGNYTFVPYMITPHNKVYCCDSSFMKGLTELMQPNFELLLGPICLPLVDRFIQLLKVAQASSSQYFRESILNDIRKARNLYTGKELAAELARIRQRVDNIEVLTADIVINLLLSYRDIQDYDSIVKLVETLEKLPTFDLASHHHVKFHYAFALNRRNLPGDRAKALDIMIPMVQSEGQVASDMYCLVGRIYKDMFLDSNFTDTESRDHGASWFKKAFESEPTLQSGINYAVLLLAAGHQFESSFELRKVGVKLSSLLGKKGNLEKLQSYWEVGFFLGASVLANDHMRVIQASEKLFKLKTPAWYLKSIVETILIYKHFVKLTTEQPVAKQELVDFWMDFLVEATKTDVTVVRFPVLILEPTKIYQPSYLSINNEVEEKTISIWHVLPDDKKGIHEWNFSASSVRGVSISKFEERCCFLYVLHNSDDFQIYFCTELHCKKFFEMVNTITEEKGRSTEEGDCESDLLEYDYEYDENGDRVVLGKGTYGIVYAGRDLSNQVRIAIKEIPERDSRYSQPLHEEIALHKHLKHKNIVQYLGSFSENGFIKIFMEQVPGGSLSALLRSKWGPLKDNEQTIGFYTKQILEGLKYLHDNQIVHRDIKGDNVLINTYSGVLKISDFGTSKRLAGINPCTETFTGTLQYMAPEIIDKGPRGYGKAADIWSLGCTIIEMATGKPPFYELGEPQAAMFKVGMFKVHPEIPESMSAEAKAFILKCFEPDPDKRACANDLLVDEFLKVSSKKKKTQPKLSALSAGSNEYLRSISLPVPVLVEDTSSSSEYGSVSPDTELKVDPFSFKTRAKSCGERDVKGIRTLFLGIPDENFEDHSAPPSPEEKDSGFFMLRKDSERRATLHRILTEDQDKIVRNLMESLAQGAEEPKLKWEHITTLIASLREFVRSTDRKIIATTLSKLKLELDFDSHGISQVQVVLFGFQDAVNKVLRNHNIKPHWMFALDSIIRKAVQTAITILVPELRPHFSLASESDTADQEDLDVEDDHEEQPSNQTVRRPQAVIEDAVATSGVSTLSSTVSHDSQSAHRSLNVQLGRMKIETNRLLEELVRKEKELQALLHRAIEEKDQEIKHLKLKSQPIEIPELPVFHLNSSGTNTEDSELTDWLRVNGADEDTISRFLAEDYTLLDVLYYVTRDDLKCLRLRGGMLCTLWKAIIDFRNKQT

[8] = biological target: Platelet-derived growth factor receptor alpha (Homo sapiens) (UniProt P16234); conditions: at 1 µM
[9] = biological target: Platelet-derived growth factor receptor alpha (Homo sapiens) (UniProt P16234); conditions: at 10 µM
[10] = biological target: Platelet-derived growth factor receptor beta (Homo sapiens) (UniProt P09619); conditions: at 1 µM
[11] = biological target: Platelet-derived growth factor receptor beta (Homo sapiens) (UniProt P09619); conditions: at 10 µM
[12] = biological target: cAMP-dependent protein kinase catalytic subunit alpha (Homo sapiens) (UniProt P17612); conditions: at 1 µM
[13] = biological target: cAMP-dependent protein kinase catalytic subunit alpha (Homo sapiens) (UniProt P17612); conditions: at 10 µM
[14] = biological target: ALK tyrosine kinase receptor (Homo sapiens) (UniProt Q9UM73); conditions: at 10 µM
[15] = biological target: T4, NUAK family SNF1-like kinase 1 (Homo sapiens); conditions: at 1 µM
[16] = biological target: RAC-gamma serine/threonine-protein kinase (Homo sapiens) (UniProt Q9Y243); conditions: at 1 µM
[17] = biological target: RAC-gamma serine/threonine-protein kinase (Homo sapiens) (UniProt Q9Y243); conditions: at 10 µM
[18] = biological target: T6, 3-phosphoinositide-dependent protein kinase 1 (Homo sapiens) (UniProt O15530); conditions: at 1 µM
T6 sequence (whole entry): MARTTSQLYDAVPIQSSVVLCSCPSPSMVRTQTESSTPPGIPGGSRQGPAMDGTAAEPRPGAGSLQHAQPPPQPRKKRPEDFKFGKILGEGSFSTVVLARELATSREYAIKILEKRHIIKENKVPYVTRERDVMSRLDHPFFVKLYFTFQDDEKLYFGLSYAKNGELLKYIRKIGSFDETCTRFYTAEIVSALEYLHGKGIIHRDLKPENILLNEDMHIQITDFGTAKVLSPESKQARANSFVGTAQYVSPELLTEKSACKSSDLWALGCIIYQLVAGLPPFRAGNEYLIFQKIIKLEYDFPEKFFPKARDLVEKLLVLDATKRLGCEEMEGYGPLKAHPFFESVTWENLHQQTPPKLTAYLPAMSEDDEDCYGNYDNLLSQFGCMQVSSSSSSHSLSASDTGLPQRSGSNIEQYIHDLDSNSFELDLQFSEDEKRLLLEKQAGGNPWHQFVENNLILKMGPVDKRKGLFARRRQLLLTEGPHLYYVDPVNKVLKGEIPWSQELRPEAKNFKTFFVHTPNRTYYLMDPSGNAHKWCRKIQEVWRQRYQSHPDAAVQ

[19] = biological target: T6, 3-phosphoinositide-dependent protein kinase 1 (Homo sapiens); conditions: at 10 µM
[20] = biological target: T1, Activin receptor type-1B (Homo sapiens); conditions: at 10 µM

Chain of RAC-gamma serine/threonine-protein kinase (Homo sapiens) (Q9Y243 whole entry): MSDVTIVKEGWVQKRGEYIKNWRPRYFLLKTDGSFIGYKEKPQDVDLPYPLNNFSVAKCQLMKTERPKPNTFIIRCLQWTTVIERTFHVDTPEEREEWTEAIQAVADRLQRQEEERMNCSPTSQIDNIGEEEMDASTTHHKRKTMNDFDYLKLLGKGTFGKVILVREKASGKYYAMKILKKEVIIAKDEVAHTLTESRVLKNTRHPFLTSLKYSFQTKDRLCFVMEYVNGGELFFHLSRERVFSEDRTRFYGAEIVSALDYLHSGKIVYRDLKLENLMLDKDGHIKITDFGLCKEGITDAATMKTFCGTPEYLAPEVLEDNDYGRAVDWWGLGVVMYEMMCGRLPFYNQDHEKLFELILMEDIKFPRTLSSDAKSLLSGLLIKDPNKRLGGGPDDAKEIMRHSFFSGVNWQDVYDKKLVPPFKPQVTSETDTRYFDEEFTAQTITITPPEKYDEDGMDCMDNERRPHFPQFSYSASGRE
Chain of ALK tyrosine kinase receptor (Homo sapiens) (Q9UM73 19-1620 limits assumed): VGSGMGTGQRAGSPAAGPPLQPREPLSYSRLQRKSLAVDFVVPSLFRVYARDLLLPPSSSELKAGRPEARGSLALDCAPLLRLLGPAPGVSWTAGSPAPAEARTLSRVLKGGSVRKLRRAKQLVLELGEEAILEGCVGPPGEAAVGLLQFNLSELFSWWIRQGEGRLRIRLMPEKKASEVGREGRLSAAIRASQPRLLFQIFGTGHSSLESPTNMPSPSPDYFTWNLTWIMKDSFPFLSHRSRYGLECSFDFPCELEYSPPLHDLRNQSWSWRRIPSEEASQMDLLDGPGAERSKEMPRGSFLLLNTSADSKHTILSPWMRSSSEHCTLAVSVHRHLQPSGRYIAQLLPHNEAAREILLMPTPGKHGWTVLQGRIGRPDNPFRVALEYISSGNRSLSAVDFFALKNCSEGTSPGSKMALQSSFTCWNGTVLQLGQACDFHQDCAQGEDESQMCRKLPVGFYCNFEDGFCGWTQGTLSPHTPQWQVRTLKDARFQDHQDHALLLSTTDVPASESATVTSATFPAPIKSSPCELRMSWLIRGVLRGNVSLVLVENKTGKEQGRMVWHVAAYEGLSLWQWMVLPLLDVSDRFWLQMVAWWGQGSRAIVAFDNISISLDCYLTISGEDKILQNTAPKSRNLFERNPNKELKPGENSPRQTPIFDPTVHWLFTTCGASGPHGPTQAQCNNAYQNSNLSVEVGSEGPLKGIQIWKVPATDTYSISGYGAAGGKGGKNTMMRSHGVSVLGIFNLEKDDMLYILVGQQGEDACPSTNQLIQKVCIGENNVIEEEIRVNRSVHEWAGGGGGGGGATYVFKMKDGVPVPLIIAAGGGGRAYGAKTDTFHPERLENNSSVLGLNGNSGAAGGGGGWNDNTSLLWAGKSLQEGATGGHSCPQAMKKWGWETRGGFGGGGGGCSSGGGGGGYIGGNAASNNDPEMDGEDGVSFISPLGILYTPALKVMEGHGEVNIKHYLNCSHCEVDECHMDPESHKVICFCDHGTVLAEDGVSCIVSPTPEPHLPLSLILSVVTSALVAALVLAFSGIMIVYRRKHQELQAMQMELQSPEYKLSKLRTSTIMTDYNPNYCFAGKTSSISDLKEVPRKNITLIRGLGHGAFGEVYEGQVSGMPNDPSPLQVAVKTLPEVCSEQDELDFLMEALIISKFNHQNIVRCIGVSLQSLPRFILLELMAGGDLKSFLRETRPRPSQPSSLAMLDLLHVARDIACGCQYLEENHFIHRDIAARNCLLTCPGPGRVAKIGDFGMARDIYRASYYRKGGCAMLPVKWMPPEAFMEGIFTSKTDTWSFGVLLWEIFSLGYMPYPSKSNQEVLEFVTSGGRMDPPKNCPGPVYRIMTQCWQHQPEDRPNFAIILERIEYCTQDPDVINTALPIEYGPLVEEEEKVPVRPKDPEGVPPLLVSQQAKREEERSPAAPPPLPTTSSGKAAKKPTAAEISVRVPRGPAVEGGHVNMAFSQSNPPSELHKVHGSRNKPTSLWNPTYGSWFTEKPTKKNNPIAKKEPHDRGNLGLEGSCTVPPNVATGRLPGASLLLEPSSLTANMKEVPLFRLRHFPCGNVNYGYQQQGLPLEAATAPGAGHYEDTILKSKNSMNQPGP
Chain of Platelet-derived growth factor receptor beta (Homo sapiens) (P09619 whole entry): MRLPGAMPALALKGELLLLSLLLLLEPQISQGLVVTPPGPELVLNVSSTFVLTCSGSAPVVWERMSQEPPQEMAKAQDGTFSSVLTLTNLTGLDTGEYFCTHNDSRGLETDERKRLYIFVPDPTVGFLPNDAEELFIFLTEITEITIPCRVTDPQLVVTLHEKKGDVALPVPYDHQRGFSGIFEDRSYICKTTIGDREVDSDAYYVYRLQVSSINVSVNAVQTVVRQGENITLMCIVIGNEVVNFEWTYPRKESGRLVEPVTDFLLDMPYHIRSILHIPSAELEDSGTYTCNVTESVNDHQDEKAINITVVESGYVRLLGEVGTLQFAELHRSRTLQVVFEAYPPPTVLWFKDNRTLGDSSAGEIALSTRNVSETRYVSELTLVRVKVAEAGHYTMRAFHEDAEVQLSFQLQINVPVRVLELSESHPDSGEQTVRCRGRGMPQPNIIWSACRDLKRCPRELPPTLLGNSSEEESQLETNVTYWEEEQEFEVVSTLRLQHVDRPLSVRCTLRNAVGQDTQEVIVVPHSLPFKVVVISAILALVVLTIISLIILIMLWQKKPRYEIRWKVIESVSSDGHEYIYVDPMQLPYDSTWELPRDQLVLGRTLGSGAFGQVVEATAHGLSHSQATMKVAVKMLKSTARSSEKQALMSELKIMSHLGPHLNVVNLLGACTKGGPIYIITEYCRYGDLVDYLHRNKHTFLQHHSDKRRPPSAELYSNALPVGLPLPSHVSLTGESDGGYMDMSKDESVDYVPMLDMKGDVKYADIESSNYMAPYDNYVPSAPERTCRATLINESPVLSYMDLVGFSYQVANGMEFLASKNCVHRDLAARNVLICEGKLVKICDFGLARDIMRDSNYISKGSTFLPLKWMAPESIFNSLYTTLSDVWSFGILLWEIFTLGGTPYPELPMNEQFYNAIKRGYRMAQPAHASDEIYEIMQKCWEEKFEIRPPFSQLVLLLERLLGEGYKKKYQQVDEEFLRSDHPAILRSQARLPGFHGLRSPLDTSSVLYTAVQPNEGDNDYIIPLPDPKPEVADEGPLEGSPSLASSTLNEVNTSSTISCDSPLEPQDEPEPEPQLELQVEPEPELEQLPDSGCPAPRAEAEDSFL
Chain of Platelet-derived growth factor receptor alpha (Homo sapiens) (P16234 whole entry): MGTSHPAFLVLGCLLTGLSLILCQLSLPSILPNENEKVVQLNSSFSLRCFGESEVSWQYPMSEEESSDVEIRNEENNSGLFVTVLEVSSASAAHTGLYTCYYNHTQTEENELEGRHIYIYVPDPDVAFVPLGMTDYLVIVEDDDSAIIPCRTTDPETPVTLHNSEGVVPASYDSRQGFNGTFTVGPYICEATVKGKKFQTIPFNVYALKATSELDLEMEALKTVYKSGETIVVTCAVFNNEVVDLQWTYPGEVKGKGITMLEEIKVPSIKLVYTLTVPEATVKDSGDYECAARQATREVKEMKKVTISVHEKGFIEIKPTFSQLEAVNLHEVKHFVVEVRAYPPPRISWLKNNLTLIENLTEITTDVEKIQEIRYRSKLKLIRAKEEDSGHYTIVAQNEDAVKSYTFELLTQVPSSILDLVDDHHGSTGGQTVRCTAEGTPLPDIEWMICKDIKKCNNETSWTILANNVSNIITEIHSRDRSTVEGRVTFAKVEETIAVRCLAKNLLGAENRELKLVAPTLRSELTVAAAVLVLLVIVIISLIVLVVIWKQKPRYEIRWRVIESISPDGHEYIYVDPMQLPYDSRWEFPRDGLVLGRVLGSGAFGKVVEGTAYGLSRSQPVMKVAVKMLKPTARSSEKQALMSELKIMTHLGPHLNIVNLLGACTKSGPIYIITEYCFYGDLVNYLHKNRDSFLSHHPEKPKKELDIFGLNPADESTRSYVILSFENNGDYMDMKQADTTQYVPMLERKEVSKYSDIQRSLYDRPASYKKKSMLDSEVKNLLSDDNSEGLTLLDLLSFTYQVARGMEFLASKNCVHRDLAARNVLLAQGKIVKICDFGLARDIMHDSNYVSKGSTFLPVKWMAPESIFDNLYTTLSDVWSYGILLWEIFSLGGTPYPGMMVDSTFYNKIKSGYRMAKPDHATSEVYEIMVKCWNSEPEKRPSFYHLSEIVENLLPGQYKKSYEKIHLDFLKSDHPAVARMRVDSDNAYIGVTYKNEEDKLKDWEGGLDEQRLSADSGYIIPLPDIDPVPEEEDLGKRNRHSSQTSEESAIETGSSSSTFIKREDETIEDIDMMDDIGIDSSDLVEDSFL

Row | SMILES | residual activity [1] [%] | residual activity [2] [%] | residual activity [3] [%] | residual activity [4] [%] | residual activity [5] [%] | residual activity [6] [%] | residual activity [7] [%] | residual activity [8] [%] | residual activity [9] [%] | residual activity [10] [%] | residual activity [11] [%] | residual activity [12] [%] | residual activity [13] [%] | residual activity [14] [%] | residual activity [15] [%] | residual activity [16] [%] | residual activity [17] [%] | residual activity [18] [%] | residual activity [19] [%] | residual activity [20] [%]
1 | O=C(c1ccccc1)c1ccc(N2CCOCC2)cc1O | 123 | 98 | 72 | 89 | 81 | 90 | 91 | 113 | 92 | 116 | 99 | 69 | 81 | – | – | – | – | – | – | –
2 | O=C1Nc2ccc(Cl)cc2/C1=C/c1cc(Cl)c(O)c(Cl)c1 | – | 79 | 40 | 77 | 40 | 50 | 93 | 60 | 10 | 75 | 25 | 68 | 66 | 19 | 69 | 96 | 80 | – | – | –
3 | CC(C)c1nn(-c2c(Cl)cccc2Cl)c2nc(Cc3ccc(OCCO)cc3)[nH]c(=O)c12 | – | 93 | 71 | 87 | 74 | 72 | 95 | – | – | 103 | 105 | 90 | 89 | 42 | 96 | 93 | 89 | 101 | 99 | –
4 | O=S(=O)(NCCNC/C=C/c1ccc(Br)cc1)c1cccc2cnccc12 | – | 52 | 15 | 60 | 19 | 11 | – | – | – | – | – | 2 | 6 | – | 42 | 31 | 4 | – | – | –
5 | N#C/C(=C1/Nc2ccccc2S1)c1ccnc(NCCc2cccnc2)n1 | – | – | 70 | 99 | 67 | 82 | 78 | – | – | – | – | – | – | 18 | 97 | 89 | 16 | – | – | –
6 | CC(C)(C)c1nc2c3ccc(F)cc3c3c(=O)[nH]ccc3c2[nH]1 | – | 33 | 31 | 20 | 23 | 9 | 81 | 102 | – | – | – | – | – | 11 | 8 | 60 | 63 | 3 | 1 | –
7 | Nc1nccc(-c2c(-c3ccc(F)cc3)ncn2C2CCNCC2)n1 | – | – | – | – | 70 | 77 | – | – | – | – | – | – | 64 | – | – | – | – | – | – | 40
8 | Cn1sc(=O)n(Cc2ccccc2)c1=O | – | 83 | 82 | 89 | 90 | – | 81 | 100 | 100 | – | – | 91 | 89 | 71 | – | 85 | 84 | – | – | –
